Screens as filed in PubChem BioAssay.
IDE exosite inh: exo-site inhibitors of human insulin-degrading enzyme; purified IDE, FL-6b probe fluorescence polarization; active compounds read low; actives 6.3% (n = 17,000); z-score at 20 µM;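 active = z-score of -3 or lower, meaning strong loss of probe binding signal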;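 note: His-tagged human IDE residues 42-1019 made in E. coli with 30 nM FL-6b probe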
Each line names hits and unclear results; the compound was inactive in the other large screens. Only a selection was taken, and hits are over-represented in it overall.

COc1ccc2c3c([nH]c2c1)[C@@H](CO)N(C(C)=O)CC31CN(S(=O)(=O)c2cccs2)C1	none
Cc1cccc(-c2ccc([C@@H]3[C@H]4CN(C(=O)c5cccnc5)CCCCN4[C@H]3CO)cc2)c1	IDE exosite inh -15
O=C(c1cccc(F)c1)N1CC(=O)N2[C@@H](CO)[C@H](c3ccc(-c4cccnc4)cc3)[C@@H]2C1	none
OC[C@H]1[C@@H](c2ccc(-c3ccccc3F)cc2)[C@H]2CN(Cc3cccnc3)CCCCN21	none
CC(C)(C)[S@@](=O)N1Cc2cc(C(=O)NCc3ccccc3F)nc(-c3cccc(-c4cncnc4)c3)c2[C@H]1CCO	IDE exosite inh -5.5
COCC(=O)N1CC(=O)N2[C@H](CO)[C@@H](c3ccc(-c4ccccc4)cc3)[C@H]2C1	none
CCN(C[C@@H]1N[C@@H](CO)[C@H]1c1ccccc1)C(=O)c1ccncc1	none
COc1cccc(C#Cc2ccc([C@H]3[C@@H](CO)N4C(=O)CN(C(=O)Cc5cccnc5)C[C@@H]34)cc2)c1	none
CC(C)NC(=O)N1CCCCN2[C@H](CO)[C@H](c3ccc(C#Cc4ccccc4)cc3)[C@H]2C1	IDE exosite inh -5.02
COc1ccccc1C#Cc1ccc([C@H]2[C@@H](C#N)N(C(=O)C3CC3)[C@H]2CO)cc1	IDE exosite inh -9
CO[C@H]1CN(C)C(=O)c2ccc(NC(=O)c3nc4ccccc4s3)cc2OC[C@H](C)N(Cc2cccnc2)C[C@H]1C	none
O=C(Nc1cccc(F)c1)N1CC(=O)N2[C@@H](CO)[C@@H](c3ccc(-c4ccccc4F)cc3)[C@@H]2C1	none
CN(C)CC(=O)N1[C@H](C#N)[C@@H](c2ccc(-c3ccc(C(=O)N(C)C)cc3)cc2)[C@@H]1CO	none
CC(C)(O)C#Cc1ccc([C@H]2[C@@H](CO)N3CCCCN(C(=O)c4ccc(F)cc4)C[C@@H]23)cc1	none
CCS(=O)(=O)NCC[C@@H]1CC[C@@H](NC(=O)Nc2cc(Cl)cc(Cl)c2)[C@@H](CO)O1	none
Cc1nn(C)cc1NC(=O)C[C@H]1CC[C@@H]2[C@H](COc3ccc(NC(=O)c4cccc(F)c4)cc3C(=O)N2C)O1	none
COc1cccc(-c2ccccc2[C@H]2[C@@H](C#N)N(C(=O)c3ccccn3)[C@@H]2CO)c1	none
O=C(C1CCCCC1)N1CC(=O)N2[C@H](CO)[C@@H](c3ccc(C#Cc4cccc(F)c4)cc3)[C@H]2C1	none
C[C@@H]1CCCCO[C@@H](CN(C)C(=O)c2ccncc2)[C@@H](C)CN([C@@H](C)CO)C(=O)c2cc(NC(=O)CCC(F)(F)F)ccc2O1	none
CC(C)(O)C#Cc1ccc([C@@H]2[C@H]3CN(S(C)(=O)=O)CCCCN3[C@H]2CO)cc1	none
Cc1cccc(S(=O)(=O)N2CCCCN3[C@H](CO)[C@@H](c4ccc(C#CC5CC5)cc4)[C@@H]3C2)c1	none
CCC(=O)N1CC(=O)N2[C@@H](CO)[C@H](c3ccc(C#Cc4cccc(F)c4)cc3)[C@@H]2C1	none
COc1cccc(C(=O)Nc2ccc3c(c2)C(=O)N(C)[C@H]2CC[C@H](CC(=O)NCc4ccc(F)cc4)O[C@@H]2CO3)c1	none
C/C=C/c1ccc([C@H]2[C@@H](CO)N(C(=O)CC3CC3)[C@H]2CNC(C)C)cc1	none
CN1C(=O)c2cc(NC(=O)c3ccc(C(F)(F)F)cc3)ccc2OC[C@@H]2O[C@H](CC(=O)NCc3ccc4c(c3)OCO4)CC[C@H]21	none
Cc1ccccc1-c1ccc([C@@H]2[C@@H](CO)N3CCCCN(S(=O)(=O)Cc4ccccc4)C[C@H]23)cc1	none
CS(=O)(=O)Nc1ccc2c(c1)[C@H]1C[C@@H](CC(=O)NCc3cc(F)ccc3F)O[C@H](CO)[C@H]1O2	none
COCC(=O)N1CC(=O)N2[C@H](C1)[C@@H](c1ccc(C#CC3CCCC3)cc1)[C@@H]2CO	none
O=C(Cc1cccnc1)N1CC(=O)N2[C@H](C1)[C@H](c1ccc(-c3cccc(F)c3)cc1)[C@@H]2CO	none
COc1cccc(C#Cc2ccc([C@@H]3[C@@H](CO)N4C(=O)CN(C(=O)c5ccccc5)C[C@@H]34)cc2)c1	none
C[C@H](CO)N1C[C@H](C)[C@H](CN(C)C(=O)CCC(F)(F)F)OCc2cn(nn2)CCCC1=O	none
CN(C)CC(=O)N1[C@H](C#N)[C@@H](c2ccccc2-c2ccccc2F)[C@@H]1CO	none
OC[C@@H]1[C@@H](c2ccc(C#CC3CCCC3)cc2)[C@H]2CN(CCC(F)(F)F)CCCCN12	none
COc1ccccc1-c1ccccc1[C@H]1[C@@H](C#N)N(C(=O)CN(C)C)[C@H]1CO	none
Cc1cccc(-c2ccc([C@H]3[C@@H](CO)N4CCCCN(S(=O)(=O)c5cn(C)cn5)C[C@@H]34)cc2)c1	none
CCS(=O)(=O)N1CCCCN2[C@@H](CO)[C@@H](c3ccc(-c4ccccc4F)cc3)[C@@H]2C1	IDE exosite inh -6.55
CC(C)C[C@@H]1COCc2cn(nn2)CCCC(=O)N1	none
O=C(NC1CCCCC1)N1CC(=O)N2[C@@H](CO)[C@@H](c3ccc(-c4ccccc4)cc3)[C@@H]2C1	IDE exosite inh -3.66
COc1cccc(C#Cc2ccc([C@H]3[C@H](CO)N4C(=O)CN(C(C)=O)C[C@@H]34)cc2)c1	IDE exosite inh -5.36
COc1cccc(C#Cc2ccc([C@@H]3[C@@H](CO)N4C(=O)CN(C(=O)Cc5ccccc5)C[C@H]34)cc2)c1	none
O=C(CC1CC1)N1CC(=O)N2[C@H](C1)[C@H](c1ccc(/C=C/c3ccccc3)cc1)[C@@H]2CO	IDE exosite inh -3.8
COc1ccccc1NC(=O)N1CCCCN2[C@H](C1)[C@@H](c1ccc(C#Cc3ccccc3)cc1)[C@@H]2CO	none
C[C@H](CO)N1C[C@H](C)[C@@H](CN(C)C(=O)CN2CCOCC2)Oc2ncc(-c3ccncc3)cc2C1=O	none
CC(C)CC#Cc1ccc([C@H]2[C@@H](CO)N3C(=O)CN(C(=O)NC4CCCCC4)C[C@@H]23)cc1	none
O=C(C1CCC1)N1CC(=O)N2[C@@H](CO)[C@H](c3ccc(C#CCc4ccccc4)cc3)[C@@H]2C1	none
O=C(Nc1ccccc1)N1CCCCN2[C@H](C1)[C@H](c1ccc(-c3ccccc3)cc1)[C@@H]2CO	none
O=C(Nc1cc(F)ccc1F)N[C@@H]1CC[C@@H](CCn2cc(C3CCCCC3)nn2)O[C@H]1CO	none
CCCC#Cc1ccc([C@H]2[C@@H](CO)N3C(=O)CN(C(=O)c4cccnc4)C[C@H]23)cc1	none
O=C(NCc1cc(F)cc(F)c1)[C@@H]1[C@@H](CO)[C@@H]2Cn3c(cccc3=O)[C@H]1N2	none
O=C(C1CCC1)N1CC(=O)N2[C@H](CO)[C@@H](c3ccc(C#Cc4cccc(F)c4)cc3)[C@@H]2C1	IDE exosite inh -4.44
CO[C@H]1CN(C)C(=O)c2cc(NC(=O)c3cnccn3)ccc2OC[C@@H](C)NC[C@H]1C	none
COCC(=O)N1CC(=O)N2[C@H](CO)[C@H](c3ccc(C#Cc4cccc(OC)c4)cc3)[C@H]2C1	IDE exosite inh -6.59
Cc1ccc(-c2ccc([C@@H]3[C@@H](CO)N4C(=O)CN(C(=O)c5cccnc5)C[C@H]34)cc2)cc1	none
COc1cccc(C#Cc2ccc([C@@H]3[C@@H](CO)N4C(=O)CN(C(=O)Cc5cccnc5)C[C@@H]34)cc2)c1	none
CC(C)NC(=O)N1CCCCN2[C@H](CO)[C@@H](c3ccc(C#Cc4ccccc4)cc3)[C@H]2C1	IDE exosite inh -9.21
COCCN(C[C@@H]1N[C@@H](CO)[C@H]1c1ccc(-c2ccccc2)cc1)C(C)=O	none
CCCNC(=O)N1[C@H](C#N)[C@@H](c2ccc(-c3cccc(OC)c3)cc2)[C@H]1CO	none
COCC(=O)N1CC(=O)N2[C@H](CO)[C@H](c3ccc(C#CC4CC4)cc3)[C@@H]2C1	none
COc1cccc(S(=O)(=O)N2CC[C@H]3[C@@H](CO)N(C)c4ccc(-c5ccccc5OC)cc4[C@H]32)c1	none
